JMJD2A Tudor inh – blocks the human JMJD2A Tudor domain | AlphaScreen JMJD2A-Tudor / H3K4me3 peptide binding | 4.4% of 390,000 active | Potency, µM (series often up to 114 µM), most hits filed as inhibitors | O75164; also: nearly all actives have a fitted effect of over 50% in size
BAZ2B block – inhibitors of human BAZ2B bromodomain; Q9UIF8; AlphaScreen BAZ2B-H3K14Ac peptide displacement; Potency, µM (top dose mostly 114 µM), hits mostly inhibitors; 4.4% of 360,000 active; AID 504333; also: nearly all actives have a fitted effect of over 60% in size
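AlphaScreen luminescence quantifies BAZ2B engagement of H3K14Ac peptide; the protein and biotinylated peptide are both at 50 nM final, buffer PBS pH 7.4 with 0.01% Tween-20, all steps at room temperature.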
G9a block – inhibitors of human histone lysine methyltransferase G9a. Q96KQ7. G9a H3K9 monomethylation, AlphaScreen, 2 h. Potency, µM (titrated, usually from 102 µM), hits mostly inhibitors. 8.8% of 350,000 active; also: nearly all actives have a fitted effect of over 75% in size
Target sequence (Q96KQ7 913-1193 limits assumed): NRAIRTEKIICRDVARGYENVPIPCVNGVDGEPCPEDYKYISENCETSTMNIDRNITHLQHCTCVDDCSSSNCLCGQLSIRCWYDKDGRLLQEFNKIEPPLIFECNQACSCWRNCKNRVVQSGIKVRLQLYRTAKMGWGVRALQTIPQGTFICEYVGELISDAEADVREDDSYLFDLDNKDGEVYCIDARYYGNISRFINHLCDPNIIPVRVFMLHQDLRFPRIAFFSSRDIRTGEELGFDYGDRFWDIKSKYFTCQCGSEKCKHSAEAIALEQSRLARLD
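Quantitative HTS format: methyltransferase activity on a biotin-tagged H3K9 peptide is measured by AlphaScreen, using a rabbit anti-monomethyl-H3K9 antibody with streptavidin donor and anti-IgG acceptor beads. Final levels are 20 nM enzyme, 500 nM peptide, 20 uM SAM; 2 h RT.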
PLK1 PBD block – PLK1 (human) polo-box domain binding inhibition. P53350. Plk1 PBD binding of FITC phosphopeptide, fluorescence polarization. Potency, µM, most hits filed as inhibitors. 2.8% of 360,000 active; also: series mostly up to about 57 µM; nearly all actives have a fitted effect of over 65% in size
HP1b binding inh – inhibitors of HP1-beta chromodomain binding to methylated histone tails; P83916; AlphaScreen HP1-beta / biotin-H3K9me3 peptide binding; Potency, µM (series often up to 114 µM), actives largely listed as inhibitors; 0.56% of 390,000 active; AID 540317; also: nearly all actives have a fitted effect of over 70% in size
Target sequence (P83916 whole entry, looked up): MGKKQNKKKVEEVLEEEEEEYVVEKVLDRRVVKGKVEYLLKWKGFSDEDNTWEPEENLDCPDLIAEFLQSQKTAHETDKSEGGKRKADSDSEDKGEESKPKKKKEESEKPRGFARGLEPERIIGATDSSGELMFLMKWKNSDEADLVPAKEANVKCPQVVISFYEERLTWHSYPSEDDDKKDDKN
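Compound inhibition of the preformed complex between 50 nM HP1-beta and 50 nM biotinylated H3K9me3 peptide was read by AlphaScreen. Buffer was PBS pH 7.4 with 0.01% Tween-20. Incubations ran 30 min at room temperature, with 10 ug/mL donor/acceptor beads.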
Sfp inh – Sfp phosphopantetheinyl transferase inhibition; Biochemical Sfp PPTase activity, qHTS; Potency, µM, hits mostly inhibitors; 3.5% of 310,000 active; AID 1490;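 also: the enzyme is Sfp with the accession as filed and its product quenches rhodamine fluorescence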
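With Hepes-Na pH 7.6 buffer containing 10 mM MgCl2, Sfp (15 nM) modified BHQ-2-YbbR (12.5 uM) using rhodamine-CoA (5 uM). Two reads 30 minutes apart at 525/598 nm yielded each well's rate.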
Hits are given with their value; [ ] = another dose, or the depositor's remark. A selection: hits, their analogues and other compounds. The true share with any hit is near 12%. Calls follow the shape of the dose curve; as a rule, active = well fitted curve in the direction sought with a large enough effect; inconclusive = small, poorly fitted or top-dose-only effect, or another doubt; inactive = no such curve, though single readings can be large; an effect the other way counts as inactive or inconclusive.

O=C(COC(=O)CCc1nc2ccccc2s1)Nc1ccc(S(=O)(=O)N2CCOCC2)cc1 was read as JMJD2A Tudor inh inactive, BAZ2B block inactive, G9a block 56.2µM, PLK1 PBD block inactive, HP1b binding inh inactive and Sfp inh inactive.
Screening NCCCCCCNc1nc2c(N)ncnc2n1[C@@H]1O[C@@H]2COP(=O)(O)O[C@H]2[C@H]1O returned Sfp inh inactive.
For CCOc1ccc(/C=N/N(C)c2ccccc2)cc1OC the results were JMJD2A Tudor inh 45µM, BAZ2B block 32µM, G9a block 50µM, PLK1 PBD block inactive, HP1b binding inh inconclusive and Sfp inh inactive.
For CCCOc1ccc(C2c3c(oc4ccccc4c3=O)C(=O)N2c2nnc(C(C)C)s2)cc1 (centres undefined) the results were JMJD2A Tudor inh inactive, BAZ2B block inactive, G9a block inconclusive and HP1b binding inh inactive.
Screening O=C(O)C(Cc1ccccc1)N=C(NS(=O)(=O)c1ccccc1)c1ccccc1 (centres undefined) returned JMJD2A Tudor inh inactive, PLK1 PBD block inactive and HP1b binding inh inactive.
For CCOc1ccc(N2CCCn3c2nc2c3c(=O)n(CCc3ccccc3)c(=O)n2C)cc1 the results were BAZ2B block inactive, G9a block 3.2µM and Sfp inh inactive.
`COc1ccc(OC)c(N=C(N)N=C(N)N)c1` gave JMJD2A Tudor inh inactive, BAZ2B block inactive, G9a block inactive[12.7 µM], PLK1 PBD block inactive, HP1b binding inh inactive and Sfp inh inactive.
Screening CC(C)N(C(=O)CSc1nnc(CN2CCCCCC2=O)n1-c1ccccn1)C(C)C returned JMJD2A Tudor inh 89µM, BAZ2B block inactive, G9a block inconclusive, PLK1 PBD block inactive, HP1b binding inh inconclusive and Sfp inh inactive.
Screening COc1ccc(NC(=S)NCCc2c[nH]c3ccc(OC)cc23)c(OC)c1 returned JMJD2A Tudor inh inconclusive, BAZ2B block 45µM, PLK1 PBD block inactive, HP1b binding inh inactive and Sfp inh inactive.
Cn1c(=O)n(C)c2cc([N+](=O)[O-])c(N3CCN(C(=O)c4cccc(Cl)c4)CC3)cc21 was read as JMJD2A Tudor inh inactive, BAZ2B block 56µM, G9a block inactive, PLK1 PBD block inactive, HP1b binding inh inactive and Sfp inh inactive.
COc1ccccc1/C=C/c1nc(C#N)c(N2CCN(C)CC2)o1 was read as JMJD2A Tudor inh inactive, BAZ2B block inactive, G9a block inactive and HP1b binding inh inactive.
Cn1cc(Cl)c(C(=O)NC(=S)Nc2sc3c(c2C#N)CCCCC3)n1 was read as JMJD2A Tudor inh inactive, BAZ2B block inactive, G9a block inactive, PLK1 PBD block 12µM, HP1b binding inh inactive and Sfp inh inconclusive.
For CCOC(=O)/C=C1\CN(Cc2cc(OC)c(OC)c(OC)c2)S(=O)(=O)c2ccc(C(F)(F)F)cc21 the results were JMJD2A Tudor inh inactive, BAZ2B block inconclusive, G9a block 35.5µM, PLK1 PBD block inactive, HP1b binding inh inactive and Sfp inh inactive.
COc1ccccc1-c1nc(CNC(=O)Nc2ccccc2)c(C)o1 was read as JMJD2A Tudor inh inactive, BAZ2B block inactive, G9a block inactive and HP1b binding inh inactive.
Screening CC[C@H](C)[C@H](N)C(=O)N[C@@H](CCCNC(=N)N)C(=O)N[C@@H](CCC(N)=O)C(=O)NCC(=O)N1CCC[C@H]1C(=O)N[C@@H](CCCCN)C(=O)N[C@@H](CCC(=O)O)C(=O)N1CCC[C@H]1C(=O)N[C@@H](Cc1ccccc1)C(=O)N[C@@H](CCCNC(=N)N)C(=O)N[C@@H](CC(=O)O)C(=O)N[C@@H](Cc1ccc(O)cc1)C(=O)N[C@H](C(=O)N[C@@H](CC(=O)O)C(=O)N[C@@H](CCCNC(=N)N)C(=O)N[C@@H](Cc1ccccc1)C(=O)N[C@@H](Cc1ccc(O)cc1)C(=O)N[C@@H](CCCCN)C(=O)N[C@H](C(=O)N[C@@H](CC(C)C)C(=O)O)[C@@H](C)O)C(C)C returned Sfp inh inactive.
For CC(=O)N1CCc2c(sc(NC(=O)CCS(=O)(=O)c3ccc(C)cc3)c2C#N)C1 the results were JMJD2A Tudor inh inactive, BAZ2B block inactive, G9a block inactive, PLK1 PBD block inactive and HP1b binding inh inactive.
C(=N/n1c2ccccc2c2ccccc21)/c1ccco1 was read as JMJD2A Tudor inh inconclusive, BAZ2B block 8.91µM, G9a block inconclusive, PLK1 PBD block inactive, HP1b binding inh 35.5µM and Sfp inh inactive.
C=C1CCC2[C@](C)(CO)C(O)CC[C@]2(C)C1C/C=C1/C(=O)OCC1O (some centres undefined) was read as G9a block inactive and Sfp inh inactive.

Bioassay records: PubChem BioAssay, National Center for Advancing Translational Sciences (NCATS)
